Screening results from PubChem.
The full list was thinned out, with hits kept by preference.
TDP1 cell noCPT: qHTS for Inhibitors of human tyrosyl-DNA phosphodiesterase 1 (TDP1): qHTS in cells in absence of CPT | DT40 Tdp1-/- hTDP1 cells, no CPT, ATP luminescence, 48 h | Potency, µM (doses to about 46.2 µM), without a hit: at the top dose activity change, negative = growth inhibition, actives largely listed as inhibitors | 15% of 420,000 active | AID 686978, 2013; further: potency means the concentration at half of the fitted maximal effect; nearly all actives have a fitted effect of over 55% in size
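Growth of hTDP1-complemented DT40 Tdp1-knockout cells is measured by ATP luminescence after at least 48 hr compound exposure at 37 °C, with DMSO substituting for the 20 nM CPT used in the parallel screen.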
ALOX12 inh: blocks human arachidonate 12S-lipoxygenase. purified 12hLO, xylenol orange hydroperoxide absorbance. Potency, µM (highest dose often 108 µM), for inactives: at the highest dose activity change, negative = inhibition, hits mostly inhibitors. 1.1% of 580,000 active. AID 1671190; further: potency means the concentration at half of the fitted maximal effect
Target sequence (P18054 whole entry, looked up): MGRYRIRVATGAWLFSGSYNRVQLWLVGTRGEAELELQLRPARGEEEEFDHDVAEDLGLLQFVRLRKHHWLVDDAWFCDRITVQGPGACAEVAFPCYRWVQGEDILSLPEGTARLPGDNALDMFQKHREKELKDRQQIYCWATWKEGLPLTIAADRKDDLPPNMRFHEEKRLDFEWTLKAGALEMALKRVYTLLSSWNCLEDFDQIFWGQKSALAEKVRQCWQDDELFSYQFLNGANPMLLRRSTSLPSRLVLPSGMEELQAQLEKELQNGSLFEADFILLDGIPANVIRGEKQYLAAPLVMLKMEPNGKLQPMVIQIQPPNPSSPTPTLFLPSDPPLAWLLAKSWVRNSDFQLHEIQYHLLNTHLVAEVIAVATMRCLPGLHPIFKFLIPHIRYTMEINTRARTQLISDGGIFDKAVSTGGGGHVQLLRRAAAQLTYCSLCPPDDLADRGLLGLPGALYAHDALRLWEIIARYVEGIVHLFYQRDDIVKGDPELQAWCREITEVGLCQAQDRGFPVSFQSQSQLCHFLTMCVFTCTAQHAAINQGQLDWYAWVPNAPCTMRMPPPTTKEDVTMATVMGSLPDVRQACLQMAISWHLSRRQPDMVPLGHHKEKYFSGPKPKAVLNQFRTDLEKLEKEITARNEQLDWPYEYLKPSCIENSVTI
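Purified human 12hLO (150 nM final) in 25 mM Hepes, 0.01% Triton X-100, pH 7.0 was preincubated 15 min at room temperature with compound. Then 40 uM arachidonic acid was added, 30 min. Hydroperoxide was read by Fe-XO absorbance ratio 573/405 nm.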
HT1080 IDH1KD tx: HT-1080 IDH1 knockdown cell toxicity (counter line); HT-1080 IDH1 knockdown viability, ATP luminescence, 48 h; Potency, µM (series often up to 46.1 µM), for the others: at the top dose activity, negative = toxicity, actives largely listed as cytotoxic; 2% of 360,000 active;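 further: potency means the concentration at half of the fitted maximal effect; 0% = DMSO wells and -100% = cell-free medium wells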
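After a 2 h attachment period, IDH1KD HT-1080 cells took pin-transferred compound for 48 h at 37 °C; ATP-based luminescence after 10 min room-temperature reagent incubation reported viability.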
HT1080-NT tox: kills 2HG-producing HT-1080-NT fibrosarcoma cells. HT-1080-NT fibrosarcoma viability, CellTiter-Glo ATP luminescence, 48 h. Potency, µM (highest dose often 46.1 µM), inactives show top-dose activity, negative = less viability, most hits filed as cytotoxic. 1.6% of 360,000 active. AID 686970;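 further: NT is the 2HG producing partner of a matched IDH1 knockdown line; potency means the concentration at half of the fitted maximal effect; 0% = DMSO-treated cells and -100% = media-only wells without cells; nearly all actives have a fitted effect of over 55% in size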
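HT-1080-NT; 750 cells/well; 5% FBS RPMI; 48 h compound, 37 degrees C; CellTiter-Glo luminescence; curve fitting and curve-class assignment.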
DT40 TDP1 CPT: DT40-hTDP1 cell growth loss with CPT; AID 686979; Potency, µM (highest dose often 46.2 µM), for inactives: at the highest dose activity change, negative = growth inhibition, hits mostly inhibitors; 12% of 420,000 active; chicken DT40 Tdp1-/-;hTDP1 cells + 20 nM CPT, ATP luminescence, 48 h; further: potency means the concentration at half of the fitted maximal effect; nearly all actives have a fitted effect of over 55% in size
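Cell growth measured by CellTiter-Glo luminescence after a minimum 48 h, 37 C compound exposure with 20 nM CPT in Tdp1-knockout DT40 cells stably expressing hTDP1, seeded 400/well; qHTS titration format.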
IL1B secr inh: blocks inflammasome-driven IL-1 beta release. activity change, % at 57.5 µM. 4.7% of 360,000 active. THP-1 LPS/ATP IL-1B secretion, AlphaLISA, 16 h; stronger effect = lower value. AID 743279; in the data active means activity change below about -50%; inconclusive means mostly about -30% to -49%
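Secreted IL-1B measured by AlphaLISA bead assay after 16 h compound exposure of THP-1 cells; compounds (final up to 57.5 uM) added 1 h before LPS (250 ng/mL) and ATP (1.25 mM) stimulation; lower signal means less secretion.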
* marks the source's active call; other numbers are inactive results; i = inactive; ? = inconclusive; · = no result given; ! = not confirmed by another sample; [ ] = remark or other dose. Unless noted, the call rests on the fitted dose curve; in most records, active means well fitted curve in the direction sought with a large enough effect; inconclusive means small, poorly fitted or top-dose-only effect, or another doubt; inactive means no such curve, though single readings can be large; an effect the other way counts as inactive or inconclusive. Unless noted, on the % scale 0 is the no-effect control and ±100 the full control effect.

SMILES | TDP1 cell noCPT | ALOX12 inh | HT1080 IDH1KD tx | HT1080-NT tox | DT40 TDP1 CPT | IL1B secr inh
O=C(O)C1(c2cccc(F)c2)CCCCC1 | · | 26% | · | · | · | ·
O=C(CCC(=O)Nc1cccnc1)Nc1cccnc1 | -1% | -6% | 11% | 3% | 7% | -1
COc1ccc(OC)c(CNC(=O)c2ccc3nc(C(C)C)oc3c2)c1 | 23µM* | 5% | · | · | ? | ·
COc1ccc(C2CC(c3cccc(C(F)(F)F)c3)=NN2c2ccc(S(N)(=O)=O)cc2)cc1 (stereo unspecified) | 26µM* | -49% | -28% | ? | ? | ?
Cc1ccc(N=C2CCCN2Cc2ccccc2)c(C#N)c1 | 21µM* | 4%[57.4 µM] | 6% | 2% | ? | -4
CN(C)C(=O)CCc1ccc2c3c([nH]c2c1)[C@]1(CCc2ccccc2)[C@@H](C(=O)N2CCCCC2)C[C@H](CC(=O)NC(C)(C)C)C(=O)N1CC3 | ? | 13% | -1% | 0% | ? | -22
CS(=O)(=O)N1CCCN(C(=O)c2cccs2)CCNC(=O)CC1c1ccccc1 (stereo unspecified) | · | 64% | · | · | · | ·
COc1cc2c(cc1OC)C(C)N(C(=O)c1cccs1)CC2 (stereo unspecified) | ? | 0% | -13% | -11% | ? | -16
CC(=O)c1ccc(N2CCN(C(=O)/C=C/c3ccc(S(=O)(=O)NCc4ccco4)cc3)CC2)cc1 | 21µM* | -1% | -24% | 1% | 21µM* | 1
CC(=O)c1c(C)[nH]c(C(=O)COC(=O)C2(C)CC2(Cl)Cl)c1C (stereo unspecified) | 21µM* | 172% | -1% | -5% | 18µM* | 0
CCOC(=O)/C=C1\OC2(O)CC(C1C(=O)OCC)[C@H]1CO[C@@H]2O1 (stereo partly specified) | · | -9% | · | · | · | ·
O=C(O)COc1ccc(/C=N/NC(=O)/C(=C/C=C/c2ccccc2)NC(=O)c2ccccc2)cc1 | 17% | 10% | 1% | -15% | -8% | -8
CCOC(=O)[C@]12CCC=C1N(Cc1ccc(Cl)cc1Cl)C(=O)[C@H](CC(=O)N1CCCC1)C2 | 15µM* | ? | -21% | 1% | 16µM* | -19
CSc1ccc(/C=N/Nc2ccc(F)cc2F)cc1 | · | 1.8µM* | · | · | · | ·
N#C/C(C(=O)NCc1ccccc1)=C1/N=C(NC(=O)c2cccs2)c2ccccc21 | 10µM* | 0% | -5% | -11% | 16µM* | 15
CC1CCN(S(=O)(=O)c2ccc3c(c2)CCN3)CC1 | -22% | -29% | · | · | -12% | ·
Cc1ccc(C(=O)N2C[C@@H](Oc3cccnc3)C[C@H]2C(N)=O)s1 | · | 20% | · | · | · | ·
Cn1c(SCc2cccc([N+](=O)[O-])c2)nc2ccccc2c1=O | 12µM* | 1% | ? | ? | 16µM* | -6
CCc1ccc(C(=O)CSc2nc3ccccc3c(=O)n2CCCN2CCOCC2)cc1 | · | 15% | · | · | · | ·
O=C(CCC1CCN(C(=O)c2ccccc2)CC1)Nc1ccccc1 | · | 42% | · | · | · | ·
COc1ccc(/C=C2/SC(=O)N(CC(=O)Nc3cc(C)on3)C2=O)cc1OC | -1% | -19% | 4% | 3% | 0% | 0
O=C(CSc1nnnn1C1CCCCC1)N1c2ccccc2Sc2ccccc21 | 21µM* | -6% | -7% | 0% | ? | 0
Cc1nc(CN(C)C(=O)c2coc(COc3ccc(F)cc3Cl)n2)cs1 | · | 44% | · | · | · | ·
O=S(=O)(c1ccc(Cl)s1)N1CCN(C/C=C/c2ccccc2)CC1 | ? | ? | -19% | -9% | 16µM* | -11
O=C(CNc1cc(S(=O)(=O)N2CCOCC2)ccc1N1CCCC1)Nc1ccc(Cl)cc1F | 13µM* | ? | 7% | 1% | ? | ?
SMILES | TDP1 cell noCPT | ALOX12 inh | HT1080 IDH1KD tx | HT1080-NT tox | DT40 TDP1 CPT | IL1B secr inh
CCN(CC)c1ccc2c(Cl)c(Br)c(=O)oc2c1 | 23µM* | · | 21µM* | 18µM* | 18µM* | -100*
Cc1ccc(CCSc2ccc(C(C)C)cc2)cn1 | 26µM* | -17% | 0% | -1% | ? | -59*
CC(=O)c1cc(-c2ccccc2)n(CC(=O)NCc2ccccc2C)c1C | -6% | -20% | · | · | ? | ·
O=C(NC1CCCC1)c1ccc(CSc2nc3ccncc3n2Cc2ccc(F)cc2)cc1 | 16µM* | 1% | -12% | -1% | ? | 3
COc1ccc2[nH]cc(CCNc3nc(-c4ccc(C(=O)N(C)C)cc4)nc4ccccc34)c2c1 | 7.3µM* | ? | · | · | 21µM* | ·
COc1cc(C)c(N(C(C)=O)c2ccccc2)c(C)c1 | -30% | 0% | 1%[9.24 µM] | 1% | -13% | 5
CC(=O)Nc1ccc(/C=C/c2ccccn2)cc1 | -4% | · | · | · | -8% | ·
CCOc1ccccc1C1NC(=O)NC(C)=C1C(=O)OCc1ccccc1 (stereo unspecified) | ? | 14% | -6% | -2% | -16% | -7
Cc1cccc(NC(=O)C2CCCN2C(=O)OCc2ccccc2)c1 (stereo unspecified) | 0.058µM* | 9% | -3% | -20% | -34% | -6
O=C(O)CSCc1cccc(Br)c1 | · | -44% | · | · | · | ·
O=C(c1ccccc1F)N1CCn2c(nn(-c3ccc(C(F)(F)F)cc3)c2=O)C1 | · | 1%[6.33 µM] | · | · | · | ·
COC(=O)c1c(NC(=O)/C=C/C(=O)O)sc(C)c1-c1ccc(C)c(C)c1 | ? | -25% | ? | ? | ? | -95*
COc1ccc(CNC(=S)NCc2ccc(Cl)cc2)cc1OC | -13% | 50µM* | -21% | -1% | ? | -18
O=C(/C=C/c1cccc(O)c1)c1cccc(O)c1 | · | -22% | · | · | · | ·
COc1ccc(/C=C/CN2CCC(Oc3ccc(C(=O)N4CCCCC4)cc3)CC2)cc1 | 15µM* | 0% | -5% | 1% | ? | i
CCOC(=O)c1cccc(Nc2cc(C)nc(C)n2)c1 | 16µM* | -23% | · | · | ? | ·
COc1ccc(Cc2nnc(-c3cccc(C)c3)o2)cc1OC | ? | · | -9% | 0% | ? | 28
